16 compounds from PubChem BioAssay (NCI) can be followed below.

Compounds without any hit were thinned out: in the full panel of roughly 83,000, 20% have a hit.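 Compound tested at a single concentration for 48 hours in 96-well plates; a percent growth value below 10 was scored as active.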 A number with no mark means an inactive call. Calls of active or inactive are those of the source.

Assay in all cases: NCI-60 one-dose screen, 48 h (100 = growth as untreated, 0 = no growth, -100 = all killed)
Test [1] relates to SK-MEL-2 melanoma. The note with it: 10 µM unless noted.
In test [2] the test system is UO-31 renal. To be noted: 10 µM unless noted.
The test system of test [3] is TK-10 renal. The note with it: 10 µM unless noted.
Test [4] concerns ACHN renal. The note with it: 10 µM unless noted.
The subject of test [5] is CAKI-1 renal. The note with it: 10 µM unless noted.
The test system of test [6] is CCRF-CEM leukemia. To be noted: 10 µM unless noted.
Test [7] relates to SR leukemia. The note with it: 10 µM unless noted.
Test [8] relates to RPMI-8226 leukemia. The note with it: 10 µM.
For test [9], the system named is OVCAR-8 ovarian. To be noted: 10 µM unless noted.
The test system of test [10] is OVCAR-5 ovarian. The note with it: 10 µM unless noted.
Test [11] relates to OVCAR-4 ovarian. To be noted: 10 µM unless noted.
The test system of test [12] is SK-OV-3 ovarian. The note with it: 10 µM.
Test [13] deals with OVCAR-3 ovarian. The note with it: 10 µM unless noted.
Test [14] has as its system HS 578T breast. To be noted: 10 µM unless noted.
In test [15] the test system is SN12C renal. The note with it: 10 µM unless noted.
The test system of test [16] is A498 renal. To be noted: 10 µM unless noted.
Test [17] has as its system MOLT-4 leukemia. The note with it: 10 µM unless noted.
For test [18], the system named is IGROV1 ovarian. The note with it: 10 µM unless noted.
For test [19], the system named is NCI/ADR-RES ovarian. The note with it: 10 µM unless noted.
For test [20], the system named is EKVX NSCLC. To be noted: 10 µM unless noted.

`COC(=O)c1cc(-c2ccc(C)cc2)n(C(=O)CSc2nc3sc(C(N)=O)c(C)c3c(=O)n2Cc2ccccc2)n1`: the growth was 110% in test [1]; 87.5% in [2]; 106% in test [3]; 98.8% in test [4]; 97.7% in [5]; 93.2% in test [6]. For the same compound, the growth in [7] was 86.9%; in [8] it was 94.4%; in test [9], 104%; in test [10], 110%; in test [11], 100%; in test [12], 96.8%. For the same compound, the growth was 106% in test [13] and 107% in [14].
As for `COc1cc(/C=C/C(=O)C2=C(/C=C/c3ccc(O)c(OC)c3)NC(=O)NC2c2ccc(O)c(OC)c2)ccc1O` (stereo unspecified), the growth in test [1] was 105%; in [15], 93.6%; in [2], 84.4%; in [5] it was 93.9%; in test [16], 101%; in test [6], 69.8%. Moreover, the growth in test [17] was 70.3%; in test [7], 79%; in test [8] it was 76.2%; in test [9] it was 86.3%; in test [10], 94.2%; in test [11] it was 93%. Also, the growth was 116% in [12]; 113% in [18]; 104% in test [13]; 81% in test [14]; 107% in test [19].
On to `COC(=O)c1ccc(C(=O)Nc2ccccc2N)cc1`, for which the growth in [1] was 63%; in [15], 62.9%; in test [2] it was 36.7%; in test [4] it was 88.6%; in test [16] it was 80.5%; in [6], 4.59% (active). Moreover, the growth is 30.4% in test [17]; 67.1% in [7]; 12.6% in test [8]; 56.9% in [9]; 53.4% in [10]; 96.2% in [11]. Moreover, the growth in [12] is 92.6%; in test [18], 74.7%; in test [13], 87.5%; in test [14], 75%; in test [19], 53.1%.
Regarding `CCSc1nnc2c3cc(Br)ccc3n(C)c2n1`, the growth in [1] was 97.8%; in test [15], 102%; in test [2] it was 63.3%; in test [4], 90.8%; in [5], 80.9%; in test [16], 91.5%. Besides, the growth in test [6] is 102%; in [17] it was 107%; in test [8], 104%; in test [9], 97.2%; in test [10] it was 105%; in test [11], 98%. The growth in test [12] is 105%; in test [18] it was 90.8%; in test [13], 109%; in test [14], 111%; in [19] it was 109%.
`Cn1c2ccccc2c2nn(Cc3ccccc3)c(=O)nc21`: the growth in test [1] is 103%; in test [15], 107%; in [2] it was 75.1%; in [4] it was 88.5%; in test [5], 94.7%; in [16] it was 104%. For the same compound, the growth in test [17] is 105%; in test [7], 97.7%; in test [8], 101%; in test [9] it was 107%; in test [10], 92.8%; in test [11] it was 111%. The growth is 105% in test [12]; 120% in [18]; 107% in [13]; 106% in [14]; 109% in [19].
Take `COc1cc(C(=O)/C=C/c2c(-c3cccs3)nc3sccn23)cc(OC)c1OC`: the growth in test [20] is 3.45% (active); in [15], 4.03% (active); in test [2] it was 10.2%; in test [3], 3.46% (active); in test [4] it was 12.4%; in test [5], -29% (active). The growth in test [16] was -26.3% (active); in test [6], 10.8%; in [17] it was -1.21% (active); in [7], 10.3%; in test [8], -0.804% (active); in test [9] it was 0.926% (active). Also, the growth in [10] is 0.426% (active); in [11], -2.2% (active); in test [12] it was -2.52% (active); in test [18], 5.57% (active); in [13], -19.1% (active); in test [14], -9.28% (active). In addition, in test [19], the growth is -29.7% (active).
Regarding `COc1cccc(OC)c1OC(=O)c1ccccc1`, the growth was 95.8% in test [20]; 91.2% in [15]; 77.5% in test [2]; 114% in test [3]; 107% in test [4]; 88.4% in test [5]. Moreover, the growth in test [16] is 85.6%; in [6], 92.7%; in test [17] it was 107%; in test [7] it was 91.7%; in [8] it was 96.1%; in [9], 106%. The growth in test [10] is 107%; in test [11], 97.4%; in test [12], 106%; in test [18], 116%; in test [13] it was 123%; in test [14], 96.6%. Besides, the growth in test [19] is 105%.
Regarding `O=C1N/C(=C\c2ccccc2)c2ncccc21`, the growth was 93.1% in test [20]; 100% in test [15]; 69% in [2]; 121% in [3]; 103% in [4]; 93.6% in test [5]. The growth in [16] is 123%; in [6], 97.7%; in test [17], 80.7%; in [7], 76.4%; in [8] it was 106%; in [9], 110%. Moreover, the growth in [10] was 118%; in [11], 95.5%; in test [12] it was 89.9%; in test [18], 92.3%; in test [13] it was 99.2%; in [14], 120%. For the same compound, in test [19], the growth is 103%.
In the case of `NC(=S)N/N=C1\c2ccccc2-c2c(F)c(F)c(F)c(F)c21`, the growth in test [20] was 87.3%; in test [15] it was 70.6%; in test [2], 68.9%; in test [3], 116%; in test [4], 65.7%; in [5], 78.3%. Moreover, the growth in test [16] was 105%; in test [6] it was -28.1% (active); in test [17], -18% (active); in test [7] it was 2.57% (active); in test [8], 67.1%; in test [9] it was 39.6%. For the same compound, the growth is 108% in test [10]; 56.5% in [11]; 98.8% in test [12]; 20.8% in [18]; 61.6% in test [13]; 107% in [14]. For the same compound, the growth in [19] is 10.2%.
For the compound `NC(=O)c1cc(Cl)ccc1NC(=O)COc1ccccc1`, the growth in [1] is 49.7%; in [15] it was 64.3%; in test [2] it was 58.3%; in test [4], 58.4%; in [16] it was 83.5%; in test [17], 34.7%. Also, the growth is 23% in test [7]; 44.5% in test [8]; 60.1% in [9]; 80.5% in test [10]; 101% in [11]; 62.8% in test [12]. Further, the growth in [18] is 54.5%; in test [13], 27.2%; in [14] it was 54.7%; in test [19] it was 31.4%.
As for `Clc1ccc2c(N3CCN(c4ccnc(NC5CCCCC5)n4)CC3)ccnc2c1`, the growth in test [1] was 72.9%; in test [2], 22.4%; in [3], 61.1%; in test [4] it was 45.5%; in test [5], 57.8%; in test [16], -40.7% (active). Moreover, the growth was 8.39% (active) in test [6]; -3.75% (active) in [17]; -36% (active) in test [7]; 2.01% (active) in test [8]; 56.6% in test [9]; 80.8% in test [10]. Also, the growth was 42.3% in test [11], 62.7% in test [12], 53.4% in test [13] and 67.7% in test [14].
In the case of `COc1ccc(OC)c(C2C(C#N)=C(N)Oc3cc(O)ccc32)c1` (stereo unspecified), the growth in test [20] was 88.7%; in [15], 98%; in test [2], 81.7%; in test [3], 91.1%; in [4], 94.4%; in [5], 73.5%. Moreover, the growth in test [16] was 92.2%; in test [6], 88.2%; in test [17] it was 88.2%; in test [7], 80%; in test [8], 84.5%; in test [9], 100%. In addition, the growth in test [11] was 101%; in test [12], 97.2%; in [18] it was 105%; in test [13], 111%; in test [14], 94%; in test [19], 94.7%.
For the compound `CCCCC1COc2cccc3c(SCC(=O)N(C)c4cccc5ccccc45)cc[n+]1c23` (stereo unspecified), the growth is 109% in test [20]; 98.7% in [15]; 94.1% in [2]; 96.2% in test [3]; 104% in [4]; 98.7% in test [5]. The growth in [6] is 99.8%; in test [7] it was 96.1%; in [8] it was 89.5%; in test [9], 102%; in test [10], 112%; in [11], 99%. The growth in test [18] was 111%; in test [13] it was 107%; in test [14] it was 108%; in test [19], 104%.
For the compound `CC(=O)Nc1ccc(Sc2ccc([N+](=O)[O-])o2)cc1`, the growth in [20] is 76.4%; in test [15], 54.2%; in test [2] it was 24.2%; in test [3] it was 64.9%; in test [4], -28.1% (active); in [16], 120%. Besides, the growth is 33.2% in test [17]; 26.1% in test [7]; 9.87% (active) in [8]; -1.51% (active) in [9]; 94.8% in [10]; 23.5% in test [11]. For the same compound, the growth in test [12] was 120%; in test [18], 42.2%; in test [13], -8.53% (active); in [14], 46.8%; in test [19], 15.9%.
Consider `OC[C@@H](O)[C@@H](O)CO`, for which the growth in test [15] was 99.6%; in test [2], 80.5%; in [3], 111%; in test [4] it was 103%; in test [5] it was 93.9%; in test [16], 101%. The growth in test [6] was 100%; in test [17] it was 94.8%; in test [7], 81.7%; in [8] it was 118%; in test [9], 105%; in test [10], 102%. Besides, the growth in [11] is 101%; in [12], 116%; in test [18] it was 109%; in test [13], 106%; in [14] it was 104%; in test [19], 99.6%.
Take `CCC12CCC3c4ccc(O)cc4CCC3C1CC(O)C2O` (stereo unspecified): the growth in test [20] was 83.7%; in test [15] it was 82.5%; in test [2], 65.9%; in test [3] it was 85.3%; in [4], 103%; in [5] it was 59.4%. In addition, the growth in [6] was 85.4%; in [17], 69.4%; in test [7], 19.3%; in [8], 89%; in test [9], 91.5%; in test [11], 82.7%. In addition, the growth in [12] is 98.7%; in [18] it was 82.8%; in [13] it was 95.4%; in test [14], 76.8%; in [19], 47.1%.
